This passage reports morphology score and SARS-CoV-2 infection rate results from the supplement of paper PMC13380429.

Assay [1] concerns Vero E6 infected with SARS-CoV-2. Description: morphology score (similarity to uninfected cells); higher = more like uninfected cells. To be noted: 24 h.
The test system is the same in assay [2]. Description: SARS-CoV-2 infection rate relative to infected DMSO; higher = more infection, active = 60 or less. As to conditions: 24 h.

With `C[C@H](NC(=O)[C@@H](O)c1cc(F)cc(F)c1)C(=O)N[C@@H]1C(=O)N(C)c2ccccc2-c2ccccc21` (10 µM), the morphology score in assay [1] came out at 0.165. For the same molecule, the SARS-CoV-2 infection rate in assay [2] is 101% (inactive).

Turning to `COc1ccc2cc(CCC(C)=O)ccc2c1` [nabumetone] (10 µM), in assay [1], the morphology score turned out to be 0.0377. For the same molecule, the SARS-CoV-2 infection rate in assay [2] is 118% (inactive).

With `O=C(O)C(=O)O.[NH-][C@@H]1CCCC[C@H]1[NH-].[Pt+2]` [oxaliplatin] (10 µM), the morphology score in assay [1] was -0.0885. In assay [2], the SARS-CoV-2 infection rate was 112% (inactive).

`C[C@@H]1CC(=O)NN=C1c1ccc(NN=C(C#N)C#N)cc1` [levosimendan] (10 µM) registered a morphology score in assay [1] of -0.109. Besides, the SARS-CoV-2 infection rate in assay [2] was 117% (inactive).

`CO[C@@H]1[C@H](N(C)C(=O)c2ccccc2)C[C@H]2O[C@]1(C)n1c3ccccc3c3c4c(c5c6ccccc6n2c5c31)C(=O)NC4` [midostaurin] (10 µM) gave a morphology score in assay [1] of -0.108. In addition, the SARS-CoV-2 infection rate in assay [2] is 110% (inactive).

Turning to `O=C(CCBr)N1CCN(C(=O)CCBr)CC1` [pipobroman] (10 µM), in assay [1], the morphology score stood at 0.23. The SARS-CoV-2 infection rate in assay [2] was 98.5% (inactive).

In assay [1], `CCCCC(=O)OCC(=O)[C@]1(O)Cc2c(O)c3c(c(O)c2[C@@H](O[C@H]2C[C@H](NC(=O)C(F)(F)F)[C@H](O)[C@H](C)O2)C1)C(=O)c1c(OC)cccc1C3=O` [valrubicin] (0.833333 µM) had a morphology score of 0.122. In assay [2], the SARS-CoV-2 infection rate was 97% (inactive).

In turn, `O=C1NC(=O)c2c1c(-c1ccccc1)cc1[nH]c3ccc(O)cc3c21` (0.833333 µM) had a morphology score in assay [1] of 0.685. Also, the SARS-CoV-2 infection rate in assay [2] was 93.5% (inactive).

With `CC(C)CN(C[C@@H](O)[C@H](Cc1ccccc1)NC(=O)O[C@H]1CO[C@H]2OCC[C@H]21)S(=O)(=O)c1ccc(N)cc1` [darunavir] (10 µM), the morphology score in assay [1] turned out to be 0.156. In addition, the SARS-CoV-2 infection rate in assay [2] was 107% (inactive).

`CCOc1ccc2nc3cc(N)ccc3c(N)c2c1` [ethacridine-lactate-monohydrate] (10 µM) came in with a morphology score in assay [1] of 0.0887. For the same molecule, the SARS-CoV-2 infection rate in assay [2] was 95.5% (inactive).

Molecule `Cc1nc(Nc2n[nH]c3c2CN(C(=O)N[C@H](CN(C)C)c2ccccc2)C3(C)C)c2sccc2n1` (10 µM) returned a morphology score in assay [1] of -0.232. In assay [2], the SARS-CoV-2 infection rate was 111% (inactive).

`O=C(CCCCCCCC(=O)NCCO)NCCO` [adelmidrol] (10 µM): in assay [1], the morphology score was -0.0406. In addition, the SARS-CoV-2 infection rate in assay [2] is 105% (inactive).

`CN1C/C=C/CCOc2cccc(c2)-c2ccnc(n2)Nc2cccc(c2)C1` (10 µM) displayed a morphology score in assay [1] of -0.0856. Moreover, the SARS-CoV-2 infection rate in assay [2] was 104% (inactive).

In assay [1], `Cc1cc(C)c(CNC(=O)c2cc(-c3ccc(N4CCN(C)CC4)nc3)cc3c2c(C)cn3C(C)C)c(=O)[nH]1` (10 µM) displayed a morphology score of 0.171. The SARS-CoV-2 infection rate in assay [2] was 98% (inactive).

As to `CCC(NC(C)C)C(O)c1ccc(O)c2[nH]c(=O)ccc12` (stereo not given) [procaterol] (10 µM), the morphology score in assay [1] was determined as 0.142. Also, the SARS-CoV-2 infection rate in assay [2] is 88% (inactive).

`CO/N=C1\C[C@]2(C[C@@H]3C[C@@H](C/C=C(\C)C[C@@H](C)/C=C/C=C4\CO[C@@H]5[C@H](O)C(C)=C[C@@H](C(=O)O3)[C@]45O)O2)O[C@H](/C(C)=C/C(C)C)[C@H]1C` [moxidectin] (10 µM): the morphology score in assay [1] was 0.272. In assay [2], the SARS-CoV-2 infection rate is 98.5% (inactive).

`C=CC[N+]1([C@H]2C[C@H]3[C@@H]4CC[C@H]5C[C@H](O)[C@@H](N6CCOCC6)C[C@]5(C)[C@H]4CC[C@]3(C)[C@H]2OC(C)=O)CCCC1` (10 µM) had a morphology score in assay [1] of 0.061. Moreover, the SARS-CoV-2 infection rate in assay [2] was 110% (inactive).

Turning to `C=C1/C(=C\C=C2/CCC[C@]3(C)[C@@H]([C@H](C)OCCC(C)(C)O)CC[C@@H]23)C[C@@H](O)C[C@@H]1O` [maxacalcitol] (10 µM), the morphology score in assay [1] is -0.0664. The SARS-CoV-2 infection rate in assay [2] is 122% (inactive).

`OC(CCN1CCCCC1)(c1ccccc1)C1CC2C=CC1C2` (stereo not given) [biperiden] (10 µM): the morphology score in assay [1] amounted to 0.48. In addition, the SARS-CoV-2 infection rate in assay [2] is 75.5% (inactive).

In turn, `CC(C)(C)NCC(O)COc1ccc(NC(=O)NC2CCCCC2)cc1` (stereo not given) [talinolol] (10 µM) gave a morphology score in assay [1] of 0.0728. Further, in assay [2], the SARS-CoV-2 infection rate is 106% (inactive).

Turning to `O=C(O)c1ccc(S(=O)(=O)N(Cl)Cl)cc1` [halazone] (10 µM), the morphology score in assay [1] stood at 0.13. In addition, in assay [2], the SARS-CoV-2 infection rate was 95% (inactive).

In assay [1], `Nc1n[n+]([O-])c2ccccc2[n+]1[O-]` [tirapazamine] (10 µM) displayed a morphology score of 0.0691. In assay [2], the SARS-CoV-2 infection rate was 99.5% (inactive).

On to `O=C(CN1C2=NCCN2c2ccccc21)c1ccc(-c2ccccc2)cc1` (10 µM), for which the morphology score in assay [1] was 0.646. Also, the SARS-CoV-2 infection rate in assay [2] is 35% (active).

On to `N[C@H](Cc1cc(I)c(Oc2ccc(O)c(I)c2)c(I)c1)C(=O)O` [liothyronine-(isomer)] (10 µM), for which, in assay [1], the morphology score worked out at 0.127. Besides, the SARS-CoV-2 infection rate in assay [2] is 106% (inactive).

Molecule `COc1ccc(C2CC(c3c(O)cc(C)oc3=O)=NCCS2)c(OC)c1` (stereo not given) (10 µM) returned a morphology score in assay [1] of 0.0127. For the same molecule, the SARS-CoV-2 infection rate in assay [2] was 101% (inactive).

Molecule `CNc1cc2c(Nc3cccc(Br)c3)ncnc2cn1` (10 µM) showed a morphology score in assay [1] of -0.276. For the same molecule, in assay [2], the SARS-CoV-2 infection rate was 112% (inactive).

Take `CC(=O)Oc1ccccc1C(=O)O` [aspirin] (10 µM): in assay [1], the morphology score is -0.027. The SARS-CoV-2 infection rate in assay [2] was 98% (inactive).

`Cn1cc(CCn2cnc(-c3cnn(C)c3)c2-c2ccc(C#N)cc2)cn1` (10 µM) yielded a morphology score in assay [1] of 0.0344. Besides, the SARS-CoV-2 infection rate in assay [2] was 97% (inactive).

Molecule `Cc1nc2c(-c3cnc(N)nc3)nc(N3CCOCC3)nc2n1C(C)C` (10 µM) displayed a morphology score in assay [1] of -0.0616. Besides, the SARS-CoV-2 infection rate in assay [2] was 108% (inactive).

Take `CCC1(c2ccccc2)C(=O)N(COC)C(=O)N(COC)C1=O` [eterobarb] (10 µM): in assay [1], the morphology score is -0.0955. Also, the SARS-CoV-2 infection rate in assay [2] is 106% (inactive).
